Screening results from PubChem BioAssay.
Most compounds without a hit are left out; they make up all but 3.1% or so of the library.
A549 viability – A549 cytotoxicity, counter-screen for Nrf2 inhibitors; 0.16% of 390,000 active; Potency, µM (top dose mostly 46 µM), inactives show at the highest dose activity change, negative = cytotoxicity, usual class: inhibitors; A549 ARE-Fluc cells, CellTiter-Fluor viability, 18-24 h; AID 504648; note: potency is the fitted concentration of half-maximal effect; % is set by controls: 0 for no effect and ±100 for the full control effect
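A549 ARE-Fluc cells in 5% FBS OPTI-MEM, 5000 cells/well, rested 2 h then exposed to compounds in concentration-response for 18-24 h at 37 °C. Viability by CellTiter-Fluor fluorescence (Ex 405/Em 525) after 30 min; luciferase luminescence (BugLite, 15 min, RT) read afterwards.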
Mito fusion act – blocks mitochondrial division or promotes mitochondrial fusion; S. cerevisiae fusion-defective mutant growth rescue, CellTiterGlo 48 h; Potency, µM (doses to about 46.1 µM), inactives show at the top dose growth rescue (activation), actives largely listed as activators; 0.23% of 320,000 active; AID 485298; note: potency is the fitted concentration of half-maximal effect; % of control where 0% means no effect; nearly all actives have a fitted effect of over 45% in size
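Temperature-sensitive fusion-defective S. cerevisiae (e.g. fzo1-1, mgm1-5) were grown with compound in YPEG medium (3% ethanol, 3% glycerol) for 48 hours at 37C. Growth rescue was measured as viability by CellTiterGlo luminescence after 10 minutes at ambient.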
TrxR1 substrate – substrates of rat thioredoxin reductase 1 | AID 588456 | 0.01% of 390,000 active | O89049 | purified TrxR1 substrate turnover, NADPH consumption readout | Potency, µM (doses to about 114 µM), for the others: at the top dose activity change, negative = substrate turnover; note: potency is the fitted concentration of half-maximal effect; % is set by controls: 0 for no effect and ±100 for the full control effect; nearly all actives have a fitted effect of over 50% in size
Target sequence (O89049 whole entry, looked up): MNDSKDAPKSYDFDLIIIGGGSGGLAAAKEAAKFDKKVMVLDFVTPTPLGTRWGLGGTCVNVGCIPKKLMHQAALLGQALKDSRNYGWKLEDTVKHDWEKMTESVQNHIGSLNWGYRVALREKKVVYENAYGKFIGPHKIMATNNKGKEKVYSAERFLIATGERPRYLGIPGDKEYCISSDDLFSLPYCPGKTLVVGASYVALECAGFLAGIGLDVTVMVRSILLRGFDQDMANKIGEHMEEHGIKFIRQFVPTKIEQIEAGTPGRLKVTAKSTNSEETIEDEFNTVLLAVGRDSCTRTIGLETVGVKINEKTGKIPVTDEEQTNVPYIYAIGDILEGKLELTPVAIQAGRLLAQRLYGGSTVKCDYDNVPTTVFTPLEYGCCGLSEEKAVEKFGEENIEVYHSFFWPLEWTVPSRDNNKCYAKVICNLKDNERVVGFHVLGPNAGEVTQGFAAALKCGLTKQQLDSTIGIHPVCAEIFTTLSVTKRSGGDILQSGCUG
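Rat TrxR1, dispensed at 90 nM, was prereduced with 400 uM NADPH (final) for 5 min at ~22 deg C, then incubated with compound 15 min before 400 uM selenite. A first-read NADPH fluorescence drop versus no-compound background flagged substrates.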
mIDH1 inhibitor – inhibitors of human mutant IDH1 R132H; 0.093% of 390,000 active; IDH1-R132H enzyme, NADPH consumption, diaphorase/resazurin fluorescence; AID 602179; Potency, µM (top dose mostly 76.6 µM), without a hit: at the highest dose activity change, negative = inhibition, actives largely listed as inhibitors; note: potency is the fitted concentration of half-maximal effect; % is set by controls: 0 for no effect and ±100 for the full control effect; nearly all actives have a fitted effect of over 65% in size
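IDH1-R132H (0.5 ug/mL dispensed) in pH 7.5 Tris buffer was preincubated 30 min with compound, then given a substrate mix of 0.016 mM NADPH and 2 mM alpha-KG for 80 min at room temperature; remaining NADPH was read by diaphorase/resazurin fluorescence.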
TrxR1 inh – inhibitors of rat thioredoxin reductase 1. 1% of 390,000 active. AID 588453. recombinant rTrxR1, NADPH fluorescence consumption, selenite substrate. Potency, µM (doses to about 114 µM), for inactives: top-dose activity change, negative = inhibition, actives largely listed as inhibitors. O89049; note: potency is the fitted concentration of half-maximal effect; % is set by controls: 0 for no effect and ±100 for the full control effect; nearly all actives have a fitted effect of over 65% in size
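Rat TrxR1 (90 nM in the dispensed reagent) was pre-reduced with 400 uM NADPH for 5 min at room temperature, then incubated with compound for 15 min. After 400 uM selenite was added, NADPH fluorescence (Ex 340/Em 450 nm) was followed for 8 min.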
Nrf2 inh – inhibitors of Nrf2 signaling | 2.1% of 360,000 active | Potency, µM (highest dose often 46 µM), without a hit: at the highest dose activity change, negative = inhibition, usual class: inhibitors | A549 ARE-Fluc reporter, luciferase luminescence, 18-24 h; note: potency is the fitted concentration of half-maximal effect; % is set by controls: 0 for no effect and ±100 for the full control effect; nearly all actives have a fitted effect of over 60% in size
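Quantitative HTS in A549 cells stably bearing an antioxidant response element-firefly luciferase construct. Inhibition of Nrf2-driven transcription was scored by luminescence after 18-24 h of compound exposure at 37 °C.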
Resorufin autofl – autofluorescence interference, mutant IDH1 hit counter-screen; shares compounds with mIDH1 inhibitor; Resorufin detection reagent fluorescence interference, cell-free; inhibition of signal, % at 51.2 µM; 750 tested, under 10 active; AID 623980;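 note: 0% = wells with normal resorufin and full inhibition = wells lacking resorufin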
WT IDH1 inh – selectivity of mutant IDH1 inhibitors: human wild-type IDH1 | shares compounds with mIDH1 inhibitor | WT IDH1 enzyme, NADPH diaphorase/resazurin fluorescence | Potency, µM (series often up to 115 µM), for inactives: at the top dose activity change, negative = inhibition, actives largely listed as inhibitors | 9% of 750 active | AID 623995;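 note: potency is the fitted concentration of half-maximal effect; 0% = full WT IDH1 enzyme control and full inhibition = no enzyme wells; nearly all actives have a fitted effect of over 55% in size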
IDH1 R132H conf – confirmation of human mutant IDH1 inhibitors; shares compounds with mIDH1 inhibitor; IDH1 R132H enzyme, NADPH diaphorase/resazurin fluorescence; Potency, µM (doses to about 76.6 µM), for the others: at the highest dose activity change, negative = inhibition, actives largely listed as inhibitors; 83% of 750 active; AID 624002; note: potency is the fitted concentration of half-maximal effect; nearly all actives have a fitted effect of over 50% in size
Active calls of the source: *; ? = inconclusive; . = no result given; [ ] = dose if it differs, or a comment. Calls come from the whole dose curve; as a rule, active = well fitted curve in the direction sought with a large enough effect; inconclusive = small, poorly fitted or top-dose-only effect, or another doubt; inactive = no such curve, though single readings can be large; an effect the other way counts as inactive or inconclusive.

SMILES | A549 viability | Mito fusion act | TrxR1 substrate | mIDH1 inhibitor | TrxR1 inh | Nrf2 inh | Resorufin autofl | WT IDH1 inh | IDH1 R132H conf
CCCC(=O)C1=C(c2ccc(C)cc2)N(C(=O)CCC)n2cnnc2S1 | -2% | . | 0%[57.1 µM] | 40µM* | -7%[57.1 µM] | . | -3 | 272% | 40µM*
COc1ccc(-c2onc(C)c2C)cc1S(=O)(=O)NCC1CCN(Cc2cc(C)ccc2C)CC1 | -9% | . | 3%[57.1 µM] | -10% | 12%[57.1 µM] | -16% | . | . | .
C=C1CC2(CC(c3ccccc3)OC(c3ccccc3)C2)OC1=O (stereo unspecified) | ? | . | -8% | 58µM* | -34% | ? | 2 | ? | 22µM*
COc1ccc(OC)c(NC(=O)c2ccc(Cl)cc2)c1 | 15% | 15% | 5%[57.1 µM] | 15% | 14%[57.1 µM] | 7% | . | . | .
CCN(CC)C(=O)c1sc2c(c1C)c(=O)n(-c1ccc(OC)cc1OC)c(=O)n2Cc1cc(C)ccc1C | 1% | . | -1%[57.1 µM] | 40µM* | 8%[57.1 µM] | . | 3 | 5% | 22µM*
CCOc1cccc(C(=O)N(Cc2ccc(N(C)C)cc2)CC2CCCO2)c1 (stereo unspecified) | -1% | . | -8% | 20% | -4% | -11% | . | . | .
C=C1C=C(C(F)F)n2ncc(C(=O)Nc3ccc(N(CC)CC)cc3)c2N1 | . | . | 4% | . | 4% | . | . | . | .
CC(C)COc1ccc(CC(=O)NO)cc1 | . | . | 5% | . | 12% | . | . | . | .
O=C(NCc1ccc(Cl)cc1)c1cccc(S(=O)(=O)N2CCCC2)c1 | 5% | 2% | 6% | 2% | 24% | -16% | . | . | .
CC(C)c1nc(Cl)c(C#N)c2c1CCCC2 | 8% | -2% | 9%[57.1 µM] | 12% | -61% | 7% | . | . | .
CC(C)(C)n1ncc2c(=O)n(Cc3ccc(Cl)c(C(F)(F)F)c3)cnc21 | . | . | -4% | . | 8% | . | . | . | .
Cc1ccc(CNC(=O)c2ccc(CSCc3c(F)cccc3Cl)o2)cc1 | 11% | . | -2%[57.1 µM] | 40µM* | 3%[57.1 µM] | . | 4 | -1% | 0%
O=c1[nH]cc(C#Cc2ccccc2)c2ncncc12 | 4% | . | -1% | . | -2% | ? | . | . | .
CC(C)CNc1nnnc2c1sc1nc(N3CCOCC3)c3c(c12)CC(C)(C)SC3 | -17% | 4% | 3% | ? | -9% | 13µM* | 10 | ? | ?
CCOC(=O)C1=C(C)OC2(O)c3ccccc3C(=O)C12O (stereo unspecified) | 0% | -4% | 3% | ? | 24% | -12% | 3 | 24% | ?
C(=C\c1ccc2ccccc2n1)/c1cccnc1 | . | . | -5% | . | 4% | . | . | . | .
CC(=O)Nc1cccc(-n2cc3c(c2-c2ccccc2Cl)c(=O)n(C)c(=O)n3C)c1 | -2% | . | 40% | ? | 20% | 9% | 0 | 0% | 40µM*
Cc1onc(-c2c(F)cccc2Cl)c1C(=O)Nc1cc(S(=O)(=O)N2CCCCC2)ccc1O | ? | . | -10% | 52µM* | 0% | ? | 8 | -4% | 35µM*
O=C(Cc1ccc(OCCCc2ccccc2)cc1)NO | . | . | 6%[0.0914 µM] | . | 14% | . | . | . | .
COc1ccccc1CNC(=O)Cn1c(=O)oc2cc(S(=O)(=O)NCc3ccccc3)ccc21 | 4% | . | -7%[57.1 µM] | 4% | 5%[57.1 µM] | . | . | . | .
CCSc1sccc1C1C(C#N)=C(N)N(c2cccnc2)C2=C1C(=O)CC(C)(C)C2 (stereo unspecified) | -3% | 1% | -6% | 58µM* | -15% | 0% | -3 | -6% | 28µM*
COc1ccc(S(=O)(=O)Nc2ccc(F)cc2)cc1N(C)S(=O)(=O)c1ccc(Cl)cc1 | -29% | 26% | -9% | 1% | 15% | ? | . | . | .
Cc1[nH]n(-c2ccccc2)c(=O)c1C(c1cccc([N+](=O)[O-])c1)c1c(C)[nH]n(-c2ccccc2)c1=O | ? | 2% | -8% | -4% | ? | ? | . | . | .
CC(C)(C)n1nnnc1C(c1cccs1)N(Cc1cccnc1)Cc1ccccc1Cl (stereo unspecified) | ? | 23% | -9% | ? | -6% | ? | 3 | 1% | 20µM*
O=[N+]([O-])c1ccc(-c2ccc(/C=N/Nc3nc(N4CCCC4)nc(N4CCCC4)n3)o2)cc1 | 1% | 17% | 4% | -4% | 36% | 10% | . | . | .
SMILES | A549 viability | Mito fusion act | TrxR1 substrate | mIDH1 inhibitor | TrxR1 inh | Nrf2 inh | Resorufin autofl | WT IDH1 inh | IDH1 R132H conf
CC(=O)/C=C/c1ccc2c(c1)S(=O)(=O)N(C1CCCC1)[C@H]2CC(C)=O | . | . | -5% | . | -6% | . | . | . | .
COC(=O)C1=CC(C(=O)c2cccs2)=NN(c2ccc(OC)cc2)C1C(=O)OC (stereo unspecified) | ? | 18µM* | -3% | ? | 8% | 8% | 2 | 1% | -4%
Cc1cc(-c2nnc(SCC(=O)N3C(C)CCCC3C)o2)no1 (stereo unspecified) | -3% | -1% | 2% | 1% | 18% | ? | . | . | .
Cc1ccc(C(C(=O)NC2CCCC2)N(C(=O)Cc2cccs2)c2ccc(C)c(C)c2)o1 (stereo unspecified) | ? | 19% | 6%[57.1 µM] | 5.2µM* | -4% | 18µM* | -1 | 4% | 4.5µM*
Cc1cc(NC(=O)CSc2nc(-c3ccco3)cc(C(F)(F)F)n2)n(-c2ccccc2)n1 | ? | 2% | -6% | 1% | -19% | ? | . | . | .
COc1cc(Br)cc(/C=N/N(CCO)C2=NS(=O)(=O)c3ccccc32)c1OC | 10% | -2% | -3% | 13µM* | 16% | 30% | -7 | 0% | 25µM*
Cc1cc(NC(=O)CCC(=O)N(c2cccc(F)c2)C(C(=O)NC2CCCC2)c2ccccc2)no1 (stereo unspecified) | 2% | -1% | 4% | 46µM* | 23% | 2% | 0 | -10% | 16µM*
